According to the supplement of paper PMC10105736:
A number with no mark means an inactive call.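 The calls were made as follows: active = MAPPIT score above the 99th percentile of random reference set scores in the same batch; inactive = at or below it.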

Legend:
Experiment in all cases: MAPPIT interaction score (arbitrary units); higher = stronger binary interaction signal, active = hit call of the paper
GstD8 = conditions: MAPPIT configuration: N-N; pair source set: screen_1
Hsc70-1 = conditions: MAPPIT configuration: N-N; pair source set: DPIM
GstE4 = conditions: MAPPIT configuration: N-C; pair source set: RRS
PGRP-LE = conditions: pair source set: Lit-BM-16
Wee1 = conditions: MAPPIT configuration: N-N; pair source set: Curagen_high_conf
Hrb27C = conditions: MAPPIT configuration: N-N; pair source set: Lit-BM-16
HP6 = conditions: MAPPIT configuration: N-N; pair source set: screen_1
Hsp60B = conditions: MAPPIT configuration: N-N; pair source set: Lit-BS-16
Hsp27 = conditions: MAPPIT configuration: N-N; pair source set: Curagen_low_conf
HP5 = conditions: MAPPIT configuration: N-N; pair source set: Curagen_low_conf
Hn = conditions: MAPPIT configuration: N-N; pair source set: Curagen_high_conf
jbug = conditions: MAPPIT configuration: N-C; pair source set: screen_3
Hmg-2 = conditions: MAPPIT configuration: N-C; pair source set: screen_3
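Also: HEK293T cells with Epo stimulation, STAT-responsive firefly luciferase reporter, fold induction versus unstimulated cells divided by the larger fold induction of two negative controls lacking either bait or prey.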

B1: GstD1 (protein)
chain: MVDFYYLPGSSPCRSVIMTAKAVGVELNKKLLNLQAGEHLKPEFLKINPQHTIPTLVDNGFALWESRAIQVYLVEKYGKTDSLYPKCPKKRAVINQRLYFDMGTLYQSFANYYYPQVFAKAPADPEAFKKIEAAFEFLNTFLEGQDYAAGDSLTVADIALVATVSTFEVAKFEISKYANVNRWYENAKKVTPGWEENWAGCLEFKKYFE
MAPPIT interaction score (GstD8): 5.85 (active)

B2: caly (protein)
chain: MNAAGGGSGAQAAAVAAGNNSLSHNALLSTASGATTMPMAQLADGWLELESDPGLFTLLLKDFGCHDVQVEEVYDLQKPIESPYGFIFLFRWIEERRARRKIVETTAEIFVKDEEAISSIFFAQQVVPNSCATHALLSVLLNCNENNLQLGDTLSRLKTHTKGMSPENKGLAIGNTPELACAHNSHAMPQARRRLERTGAGVSSCRFTGEAFHFVSFVPINGQLFELDGLKPYPMNHGGWEDSEDWTDKFRRVMAERLGIATGEQDIRFNLMAVVPDRRIAITHKLKMLRTNQAIVSGTLQKLLKADEQGESGNGDSQRPDTPTTLLEPSAFTARDLQSLLKNLDTEIAINEQHLADENDRRHMFKVDASRRTHNYDKFICTFLSMLAHQGVLGELVSQHLLPSKKVSGQGAANRISKQSTTASAGGSTAAGTASTPKTQQQQAAAAKNGKSPSKTPGRRRKGRNKCRKRK
MAPPIT interaction score (Hsc70-1): 2.29

B3: PGRP-LE (protein)
chain: MSESGIKKLSQERTREWLASQEDEELESIAESSVVDSLDYDYTEEEEDADQNTSEEISTMTLGTQIATKKHSIISDTIRDLMNSINSIQTLGNVNISNSTNVHIGNVTNINGNIQIIADGLTQNRRDRRHVSPPRDNAPKTPTHFEDDYQDESEERVRSDVFIRRQKFKIPKELSAIIPRSSWLAQKPMDEPLPLQLPVKYVVILHTATESSEKRAINVRLIRDMQCFHIESRGWNDIAYNFLVGCDGNIYEGRGWKTVGAHTLGYNRISLGISFIGCFMKELPTADALNMCRNLLARGVEDGHISTDYRLICHCQCNSTESPGRRLYEEIQTWPHFYNIEEEEQ
MAPPIT interaction score (GstE4): 0.646 | MAPPIT interaction score (PGRP-LE; MAPPIT configuration: N-C): 3.96 (active) | MAPPIT interaction score (PGRP-LE; MAPPIT configuration: N-N): 4.49 (active) | MAPPIT interaction score (Wee1): 2.63 (active)

B4: sqd (protein)
chain: MAENKQVDTEINGEDFTKDVTADGPGSENGDAGAAGSTNGSSDNQSAASGQRDDDRKLFVGGLSWETTEKELRDHFGKYGEIESINVKTDPQTGRSRGFAFIVFTNTEAIDKVSAADEHIINSKKVDPKKAKARHGKIFVGGLTTEISDEEIKTYFGQFGNIVEVEMPFDKQKSQRKGFCFITFDSEQVVTDLLKTPKQKIAGKEVDVKRATPKPENQMMGGMRGGPRGGMRGGRGGYGGRGGYNNQWDGQGSYGGYGGGYGGYGAGGYGDYYAGGYYNGYDYGYDGYGYGGGFEGNGYGGGGGGNMGGGRGGPRGGGGPKGGGGFNGGKQRGGGGRQQRHQPY
MAPPIT interaction score (Hrb27C): -0.206

B5: dmt (protein)
chain: MVRTRPVPCVPSPDVNTATRRNPGRPKKQSIGADLSTTISKPGRPKKLSIGADLTTIRKPGRPKKLGADLTTIIRKPGRPTKLSNKQSLTALNEPECRIRKCVVKIRRIKVKNGVVSEISRNDAPDVDASTFEPARNSTMYIPSKVQKSTQPQNIKENVAGPETSPCQQRIRSKSPSGPAAEISPKKPPRFFHRDQPLTRTRSSVTRNVFDFLSQSQIEDDSDREDPAADIIQRLVKDGKACVMVRSRKIGKPRAKRTAKKVRPVGNRRKVSTKDNEPEPVKVVPKSIEPRLQKPSRSLSTIFEPEEDYSNDSEHGYVQPIEVPVQVHVEPSTSKQAHEGAYSNLARSVMLNQTQAQNPLPSTDRRRELINMARQLVSTPLNRRAPPVTDVSATTTALSPIAHQSPNAVRTAGGKSPWRVSDDSPLPNTFMFGFNNSQMPSYSSDHVQRRHVYVPDSPVEHAENIPHEESICPPLHEQNHDSNANDSNEENRPPPTISKSMSINDQESEENAENFVHLPNPRRTLQKRTPFKDINILEVVTLPSWKKNVTATVSKEITPTRVAPRPMATSSPAQRSQTRSNLFGFDDDFACEDIPRKSTTPSKGIAPTSMSLNREVTPALANRNQTEVNTFGCNEILPCENIPKEKETNTEERTSSSQNLFGFDEFITESQDSPANFTGLSQNVNLHDKLHRLAELRPRDGELPQVSYTSIRSDCLGESHSKQTDIRYMLCSTMIAPPRPAKRKPAAPTARESMGLFRVDQDEPEQSFADKQPRRTYVKERPQRKRKKRVQILYIESESEDEDEQDSHDKSLDSPEKKRHHVKRPRRDIEHEAKLEQFVTSFNKQCEEVEKFPVIIE
MAPPIT interaction score (HP6): 4.14 (active)

B6: Sf3b3 (protein)
chain: MYLYNLTLQKATGVTHAVHGNFSGGKQQEVLLSRGKSLELLRPDSNTGKVHTLLSTEIFGCVRALMAFRLTGGTKDYIVVGSDSGRIVILEYNPSKNALEKVHQETFGKSGCRRIVPGQYFAIDPKGRAVMIGAVEKQKLAYIMNRDTQARLTISSPLEAHKSNTLTYHMVGVDVGFDNPMFACLEIDYEEADMDPSGDAAQRTQQTLTFYELDLGLNHVVRKYSEPLEEHANFLVSVPGGNDGPSGVLICSENYLTYKNLGDQHDIRCPIPRRRNDLDDPERGMIFICSATHRTKSMYFFLLQTEQGDIFKITLETDDDVVSEIKLKYFDTVPPATAMCVLKTGFLFVASEFGNHYLYQIAHLGDDDDEPEFSSAMPLEEGETFFFAPRALKNLVLVDELPSFAPIITSQVADLANEDTPQLYVLCGRGPRSTLRVLRHGLEVSEMAVSELPGNPNAVWTVKKRADDEFDAYIIVSFVNATLVLSIGETVEEVTDSGFLGTTPTLCCAALGDDALVQVYPDGIRHIRSDKRVNEWKAPGKKSITKCAVNQRQVVITLSGRELVYFEMDPTGELNEYTERSEMPAEIMCMALGTVPEGEQRSWFLAVGLADNTVRILSLDPNNCLTPCSMQALPSPAESLCLVEMGHTESTTQGGLDDDAPAQRSGNNKGTIYLNIGLSNGVLLRTVLDPVSGDLADTRTRYLGSRPVKLFRIKMQGSEAVLAMSSRTWLSYYHQNRFHLTPLSYETLEYASGFSSEQCSEGIVAISTNTLRILALEKLGAVFNQVAFPLQYTPRTFVIHPDTGRMLIAETDHNAYTEDTKSARKEQMAEEMRSAAGDEERELAREMANAFINEVLPEDVFSSPKAGLGLWASQIRCLDAMHGQTMFSVPLTQNEAIMSMAMLKFSIAADGRYYLAVGIAKDLQLNPRISQGGCIDIYKIDPTCSSLEFMHRTDIDEIPGALCGFQGRLLAGCGRMLRIYDFGKKKMLRKCENKHIPYQIVNIQAMGHRVYVSDVQESVFFIRYRRAENQLIIFADDTHPRWVTATTLLDYDTIAIADKFGNLSIQRLPHSVTDDVDEDPTGTKSLWDRGLLSGASQKSENICSFHVGEIIMSLQKATLIPGGSEALIYATLSGTVGAFVPFTSREDYDFFQHLEMHMRNENPPLCGRDHLSYRSSYYPVKNVLDGDLCEQYLSIEAAKQKSIAGDMFRTPNQICKKLEDIRTRYAF
MAPPIT interaction score (Hsp60B): 1.36

B7: mael (protein)
chain: MAPKKHSGFMMFVNEWRNRNAEGRRMTLAQAVSHCGTIWEKMNTQQRGPYNSGGKDANVAQRAKRESSNGHGQVDKAQREATESLMDMKRTIERLVLNAKMSHDLENAKFVFVAFNYFTKALTTDVYVPAEFAACEYSLKEGIRSIYSTMIDPGQIIFGQGSDALLHSSTTHDLPLPPNALGEKNMTKLYRNIVDYLSKCQGKGKTLVVFTPAENITMVKSCFRYLECDDDFRDGGEKIQVFDIQYLLFILKKEVMNVADLNDEKINKFATDAFFKKDFFEFTAGIACQYHEDNDRTKYCTQSMVTRWAYTFTDFMCGDLAITVQPGKHIPAQTKPNYLIISSYASSLDHESSFDSFYSLPGSGVKKESQPEACSLSSSRLSVASSSYKPIDHTSFAANLNEVSEFPSLGMRNSSKHHGIAASAQREWNARNLPTHSRLIRKVSDNDFSVNGADGKLKK
MAPPIT interaction score (Hsc70-1): 2.36

B8: Lis-1 (protein)
chain: MKMVLSQRQREELNQAIADYLGSNGYADSLETFRKEADLSTEVEKKFGGLLEKKWTSVIRLQKKVMELEAKLTEAEKEVIEGAPTKNKRTPGEWIPRPPEKFSLTGHRASITRVIFHPIFALMVSASEDATIRIWDFETGEYERSLKGHTDSVQDVAFDAQGKLLASCSADLSIKLWDFQQSYECIKTMHGHDHNVSSVAFVPAGDYVLSASRDRTIKMWEVATGYCVKTYTGHREWVRMVRVHIEGSIFATCSNDQTIRVWLTNSKDCKVELRDHEHTVECIAWAPEAAASAINEAAGADNKKGHHQGPFLASGSRDKTIRIWDVSVGLCLLTLSGHDNWVRGLAFHPGGKYLVSASDDKTIRVWDLRNKRCMKTLYAHQHFCTSIDFHKAHPYVISGSVDQTVKVWECR
MAPPIT interaction score (Hsp27): -0.515

B9: ZIPIC (protein)
chain: MNCCICQFSVRVPKDIHTDTVGHPPVLISELVLQCTRGTNYVLTEESSTICKKCCEKLARYHKSIQIARKLRGEILELIHSPYMSKDHKQTSYKEDDLDRETTISKFDGNIEEAQQQDEEEQELESVGTTVTLVGPAGIVEEVAEEEHTFIIKQSEEEDEFHSVDLELDIDNEIIINEEEAHEVEEVAHEIEEVAHEIEEEDLLPHDKQEAQEEDFFKEDTMSDFDEHLDGAIEYIISDGEDQEQDNESSGEYTVNIQCPSCPEKFSSRRAYNVHTKREHFPGYVCDQCGKTLQSYSGFIGHLQNHEPVKQFACPVCPERFSRKFRLKHHMAWHSGETPYQCDVCSKRFVHKVALYKHKMIHDSETKRLECQVCGFKTRTKAHLERHMRSHTGDKPFACPVCNKRFSQMYNMKAHLREHESPGTNRHRRFHCSKCTHTFINEQNYDAHVQRDDCTPV
MAPPIT interaction score (HP5): 0.196

B10: Nelf-E (protein)
chain: MVYIHFPNNLTEEEQMLQAKYQKLKKKKKALQAHKAPKPEPESSLTLKRPTDARDAREVARKLIKSGAIPAIQKQTKQDQTSFKRPKGQERAKRSTSETTVASYQPFSSTQNDVAQETIISEIIKEEPRRQNLYQHFATERDREERGMPEKVPMDTAQPEKPRAGNTIFVSGNKVTEDFLKKTFNDYGTIVNVSMEIEKSRGFVSFAKPESADRAIAEIHGKNVNGINLQVQLARRQPQIEPINDASSSAVWSSIAASKSQKGSHKDHREMVQYDEDFLL
MAPPIT interaction score (Hn): 0.208 | MAPPIT interaction score (jbug): 0.0879

B11: Sas10 (protein)
chain: MDSDGDDYVMSGSDQEYDDEEREILEDLRKQRKKPHDPVQEVLGFSDDDDDDDDDDEEEQQDVAELMRDSDIEGAEDDDRDLPNTMDWGSKRSTYYNTDFVDQDYSSYNAQEEEQARAEEEEAKKIQLRLAKRMSEADFQLDNVEAAPAGSSDDNELSHITKVTSDLAGLSERERRQLMHSESPEFIILTQDFQQHLDEVKNLLKPVLNYVRKHDVPMVPALQYAGLCHTVLTTYCSNVAFYLLLKARRIDVKAHPVIRRLVQLKDLIEELKPRYEEYIRPQLEALLERIEDGDAFTVLDVAQRKAKLQILNKYNDGQQASVSSDDDDNDDDDDAESKEKDLQEEAGEEEEEEDARRGITYQMAKNKGLTPHRKKELRNPRVKHRGKYRKALIRRKGAVRTVRKELQRYGGELSGIKAGVTKSVKFRT
MAPPIT interaction score (Hmg-2): 0.087
